Compound activity: PubChem, several laboratories
A selection: hits, their analogues and other compounds. The true share with any hit is near 4.6%.
TIM10 inh – TIM10 yeast growth inhibition. S. cerevisiae TIM10 strain growth, BacTiter-Glo luminescence, 24 h. inhibition, % at 10 µM. 330,000 compounds, 1.4% hits. AID 463195;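 active means inhibition of 40% or more at the single tested concentration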;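 further: wild-type TIM10 isogenic control strain grown at permissive 25 °C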
NLRP3 yeast inh – blocks the NALP3 inflammasome reconstituted in yeast; Yeast reconstituted NLRP3/ASC/caspase-1, beta-gal luminescence, 24 h; inhibition, % at 10 µM; 330,000 compounds, 0.39% hits;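 active means inhibition of 50% or more; inactive means inhibition below 50%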;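 further: plate controls were induced DMSO wells for no effect and uninduced yeast grown without galactose for full effect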
tim10-1 inh – tim10-1 yeast growth inhibition; inhibition, % at 20 µM; 330,000 compounds, 2.2% hits; S. cerevisiae tim10-1 ts strain growth, BacTiter-Glo, 24 h;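 active means inhibition of at least 40%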;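 further: mutant grown at 25 °C; 0% = DMSO wells with yeast and 100% = wells holding no yeast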
PfHsp90 set2 – inhibits growth of yeast expressing Plasmodium falciparum Hsp90 | S. cerevisiae expressing PfHsp90, BacTiter-Glo ATP, 48 h; yeast lacking PDR1 and PDR3 efflux regulators | 310,000 compounds, 0.32% hits | inhibition, % at 9.4 µM;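 active means every replicate shows inhibition above about 80%, whatever the replicate mean, limit read from the data; inconclusive means mean inhibition reaches the set limit but some replicate falls short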;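 further: 0% = DMSO neutral controls and 100% = 20 µM radicicol positive controls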
tim23-1 inh – growth inhibitors of tim23-1 mutant yeast | 330,000 compounds, 1.3% hits | S. cerevisiae tim23-1 growth, BacTiter-Glo luminescence, 24 h | inhibition, % at 20 µM;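 active means growth inhibition of the mutant yeast at or above 50%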;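 further: temperature-sensitive mutant grown at 25 °C; plate controls were DMSO-treated mutant yeast for no effect and medium wells lacking yeast for full effect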
SKKanGAS inh – blocks kanamycin growth of S. pyogenes SKKanGAS strain | AID 1662 | inhibition, % at 7.5 µM | 300,000 compounds, 1.3% hits | BacTiter-Glo, 6 h;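 active means mean replicate score, as percent of positive control median, at least 50; inconclusive means mean below 50 but one replicate at or above 50; inactive means mean and every replicate below 50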;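 further: strain carries kanamycin resistance gene driven by streptokinase promoter and grows in 40 µg/ml kanamycin; loss of luminescence reflects streptokinase promoter inhibition or plain growth inhibition; 0% = median of DMSO wells and 100% = positive control at its reference dose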
* hit, by the source's call; u = inconclusive; x = no result shown; ! = not active in a repeat.

SMILES	TIM10 inh	NLRP3 yeast inh	tim10-1 inh	PfHsp90 set2	tim23-1 inh	SKKanGAS inh
Cc1ccc(C)c(NC(=S)NCc2ccccc2)c1	-1	12	10	7	31	8
CC(C)C[C@H](NC(=O)N1CC(=O)Nc2ccccc21)C(=O)N[C@H](C(=O)O)c1ccccc1	x	x	x	-20	x	63*
COc1ccc(-c2cc(C3CCN(c4ccc(C(C)=O)cc4[N+](=O)[O-])CC3)[nH]n2)cc1	29	27	35	-180	21	83*
Nc1cc(Cl)nnc1Cl	11	13	-6	-1	-3	-5
COc1ccc(-c2nnc(NC(=O)c3ccc(S(=O)(=O)N4COCC4(C)C)cc3)o2)cc1	24	5	31	-15	8	89*
COc1cc(OC)cc(C(=O)NNC(=O)C(=O)Nc2cc(OC)c(Cl)cc2OC)c1	-11	-3	-7	-18	-5	54*
C#CCN1C(=O)S/C(=C\c2ccc(-c3ccc(Cl)c(C(=O)O)c3)o2)C1=O	0	8	-12	-7	-11	68*
CCC(CO)Oc1cc(NC(=O)c2cccc(Cl)c2)c2ncn(C(C)C)c2c1 (centres undefined)	3	8	3	-24	1	x
CCOc1cccc2sc(Nc3nc4ccc(NC(C)=O)cc4s3)nc12	22	-10	21	4	20	71*
COc1cccc(/C=C(/C(=O)OCC(=O)NC2CCCC(C)C2C)c2ccccc2)c1 (centres undefined)	x	x	x	1	x	65*
Cc1cccc(-c2oc3ccccc3c2C#CCCCCO)c1	8	1	18	-5	6	76*
O=C(CNC(=O)c1ccc2c(c1)OCO2)N/N=C/c1cc(Br)ccc1O	11	-20	-2	-13	-18	61*
COc1ccc(C2(C)NC(=O)N(CC(=O)Nc3c(C)n(C)n(-c4ccccc4)c3=O)C2=O)cc1 (centres undefined)	-5	11	1	-14	13	-1
NS(=O)(=O)c1cccc(NC(=O)COC(=O)c2cc(-c3ccc(Cl)cc3)nc3ccccc23)c1	29	-2	16	-12	5	91*
c1ccc(-c2nc(C3CCCCC3)c3sccc3n2)cc1	1	-2	16	x	3	84*
Cc1nnc(SCC2=C(C(=O)O)N3C(=O)[C@@H](NC(=O)Cn4cnnn4)[C@H]3SC2)s1	5	11	2	-6	0	105*!
Oc1c(Cl)cc(Cl)cc1C(C#Cc1ccccc1)N1CCOCC1 (centres undefined)	18	-14	34	-14	32	90*
O=C(c1ccccc1NS(=O)(=O)c1cccc(C(F)(F)F)c1)N1CCc2ccccc21	12	12	7	-37	8	20
COC(=O)c1ccc2[nH]c3cccc(/C(=C/c4ccccc4)c4ccccc4)c3c2c1	-5	-1	13	-5	-1	94*
Fc1cccc2sc(Nc3nnc(-c4ccco4)o3)nc12	24	43	20	13	20	72*
CCCC1COC(Cn2cncn2)(c2ccc(C)cc2)O1 (centres undefined)	-61	20	-209	99*	-252	-2
COc1ccc(-c2nnc(NC(=O)c3ccccc3[N+](=O)[O-])s2)c(OC)c1	-30	-1	-14	-46	-12	0
O=C(Cc1ccccc1)Nn1c(O)c(/C=C2\C=Nc3ccccc32)sc1=S	x	x	x	14	x	50*
Cn1c(O)c(/C=N/NC(=O)c2cc3ccccc3cc2O)c2ccccc21	1	4	-3	-16	20	104*
O=S(=O)(NCC(c1ccco1)N1CCc2ccccc2C1)c1ccc(F)cc1 (centres undefined)	16	15	30	-19	19	3
SMILES	TIM10 inh	NLRP3 yeast inh	tim10-1 inh	PfHsp90 set2	tim23-1 inh	SKKanGAS inh
O=C(Nc1nnc(SCc2ccc(F)cc2)s1)c1ccccn1	0	41	20	101*	10	63*
COCc1ccc(C(=O)N2CCCC(C(=O)c3ccc(Cl)cc3C)C2)o1 (centres undefined)	-9	8	3	-67	9	-3
CN(C)c1cccc(C(=O)Nc2cccc(F)c2)c1	22	31	11	-1	32	-6
CCCn1c(N)c(N(CCOC)C(=O)/C=C/c2cccc(Cl)c2)c(=O)[nH]c1=O	9	17	13	-5	4	0
CCCN(CCC)S(=O)(=O)c1ccc(C(=O)Nc2nnc(-c3cccc(OC)c3)o2)cc1	7	6	36	-41	7	108*
NC(=S)N/N=C\c1c(OCc2ccccc2Cl)ccc2ccccc12	14	19	-8	-17	-3	50*
CC(=O)c1ccc(N2C(=NC(=O)CCc3ccccc3)SC3CS(=O)(=O)CC32)cc1 (centres undefined)	3	15	4	18	2	-16
COc1ccc(Cl)cc1C(Nc1cccnc1)c1ccc2cccnc2c1O (centres undefined)	3	1	26	104*	24	69*
CCOc1ccc(Oc2ccc(NC(=O)[C@@H](NC(N)=O)[C@@H](C)CC)cc2)cc1	5	-11	4	-15	-17	1
Oc1ccccc1-c1ccn[nH]1	-10	23	-4	4	2	x
O=C(/C=C/c1c(Cl)cccc1Cl)N1CCOCC1	-7	12	-6	-12	-1	5
Cc1ccc(-c2nnn(CC(=O)N(c3ccccc3)C(C(=O)NCC3CCCO3)c3cccs3)n2)o1 (centres undefined)	11	17	-1	-9	-2	-17
COc1ccccc1-c1sc2cc3c(cc2c1-c1ccc(O)cc1)OCO3	14	13	-10	107*	49	x
O=C(CCc1ccccc1)NNC(=S)NC(=O)c1ccccc1	13	31	-40	-22	-7	64*
COc1cccc(-c2nnc(NC(=O)c3cccc(F)c3)o2)c1	12	14	16	-37	18	87*
COc1ccc(CC(=O)NNC(=S)Nc2ccccc2)cc1Cl	1	16	8	x	3	-5
Nc1nc(CCl)nc(Nc2ccccc2)n1	15	-3	26	10	13	2
CC(C)(C)C(=O)N1N=C(c2ccc(NS(C)(=O)=O)cc2)CC1c1cccs1 (centres undefined)	10	5	23	16	9	50*
CC(=O)Nc1ccc(N=Cc2c(O)c3ccccc3oc2=O)cc1	-11	4	6	-12	-5	1
